Assay results published in PubChem BioAssay (Tox21).
Results filed as inconclusive are left out. The source made the active and inactive calls. Unless noted, the call rests on the fitted dose curve.

Columns and labels:
[1] = Nuclear factor erythroid 2-related factor 2/antioxidant responsive element (Nrf2/ARE) small molecule agonists: qHTS cell viability counter screen in human keratinocytes (AID 1919968; active means well fitted curve in the direction sought with a large enough effect in the repeat runs; an effect the other way counts as inactive or inconclusive; further: nearly all actives have a fitted effect of over 55% in size)
How it was run: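 CellTiter-Fluor fluorescence, read 1 h after reagent, gave viability in the same wells as the ARE-luciferase assay. KeratinoSens cells (1,500/well) had 23 h compound exposure at 37 C/5% CO2 following 5 h plating.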

[2] = Nuclear factor erythroid 2-related factor 2/antioxidant responsive element (Nrf2/ARE) small molecule agonists: luciferase reporter gene qHTS assay in human keratinocytes (AID 1919969); further: nearly all actives have a fitted effect of over 35% in size
[3] = molecular target: Gonadotropin-releasing hormone receptor (Homo sapiens) (UniProt P30968); assay: Human gonadotropin-releasing hormone receptor (GnRHR) small molecule agonists, calcium flux assay in GnRHR-HEK293 cells (AID 1920063); further: nearly all actives have a fitted effect of over 35% in size
How it was run: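 Agonist mode: compounds at 15 concentrations, in triplicate, went onto calcium dye-loaded GnRHR-HEK293 cells. Intracellular calcium was then followed as 480/540 nm fluorescence at 1 s intervals over 3 min.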

[4] = molecular target: KiSS-1 receptor (Homo sapiens) (UniProt Q969F8); assay: Human kisspeptin (KISS1R) small molecule agonists, calcium flux assay in KISS1R-HEK293 cells (AID 1920064; active means well fitted curve in the direction sought with a large enough effect in the repeat runs; an effect the other way counts as inactive or inconclusive)
How it was run: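 Agonist mode: intracellular calcium rise tracked at 1 s intervals over 3 min (480/540 nm) immediately after compound addition to dye-loaded KISS1R-HEK293 stable cells. Each compound tested at 15 concentrations in triplicate.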

[5] = G protein-coupled receptor (GPCR) small molecule agonists, calcium flux assay: HEK293 wild type cell line counter screen (AID 1920065)
How it was run: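 Calcium flux counter screen: compound added in agonist mode at 15 concentrations in triplicate to dye-loaded parental HEK293 cells. Fluorescence (480/540) read kinetically for 3 min; ATP served as positive control.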

[6] = p53 small molecule agonists, cell-based qHTS assay with human liver microsomes (AID 1963577);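 further: p53 response element beta-lactamase reporter cells with liver microsomes plus NADPH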
How it was run: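 p53RE-bla cells; 5 h settle, 37 C/5% CO2; cpd + HLM 0.5 mg/mL + NADPH 0.5 mg/mL (final); 16 h 37 C; LiveBLAzer 2 h RT dark; fluorescence readout.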

[7] = p53 small molecule agonists, cell-based qHTS assay with rat liver microsomes (AID 1963578)
How it was run: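 Rat liver microsome activation: microsomes 0.5 mg/mL, NADPH 0.5 mg/mL final; p53RE-bla cells, 16 h 37 C; LiveBLAzer readout, 2 h RT dark.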

[8] = p53 small molecule agonists, cell-based qHTS assay with human liver microsomes: qHTS cell viability counter screen (AID 1963579); further: nearly all actives have a fitted effect of over 45% in size
How it was run: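 Luminescent CellTiter-Glo read-out, 30 min at room temperature, gauged cytotoxicity in p53RE-bla cells exposed 16 h at 37 C to DMSO-dissolved compounds with metabolic activation by human liver microsomes and NADPH, each 0.5 mg/mL final.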

[9] = p53 small molecule agonists, cell-based qHTS assay with rat liver microsomes: qHTS cell viability counter screen (AID 1963580); further: nearly all actives have a fitted effect of over 45% in size
How it was run: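 Rat liver microsome (0.5 mg/mL final) and NADPH (0.5 mg/mL final) co-incubation with compounds for 16 h at 37 C on HCT-116 p53RE-bla cells; cytotoxicity taken from intracellular ATP luminescence.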

[10] = p53 small molecule agonists, cell-based qHTS assay: qHTS cell viability counter screen (AID 1963581); further: nearly all actives have a fitted effect of over 45% in size
How it was run: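 Counter screen read by CellTiter-Glo luminescence (ATP content, 30 min at room temperature), run in the same wells as the beta-lactamase reporter read. HCT-116 p53RE-bla cells saw compounds for 16 h at 37 C.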

[11] = p53 small molecule agonists, cell-based qHTS assay (AID 1963582; active means well fitted activation curve with a large enough effect in the signal ratio in the repeat runs, not every such curve was filed as active; the % refers to the signal ratio)
How it was run: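 Read-out is beta-lactamase FRET fluorescence after 2 h at room temperature with LiveBLAzer B/G substrate. p53 response element-bla cells were treated 16 h at 37 C with compounds in DMSO, added 5 h after seeding.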

[12] = molecular target: 5-hydroxytryptamine receptor 2A (Homo sapiens) (UniProt P28223); assay: 5-hydroxytryptamine receptor 2A (HTR2A) small molecule antagonists, cell-based qHTS assay (AID 1963586); further: nearly all actives have a fitted effect of over 45% in size
How it was run: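 CHO cells stably expressing human HTR2A were plated for 18 h at 37 C, then loaded with calcium dye for 1 h. Compounds were preincubated 5 min at room temperature before DOI (4 nM solution) was added. Kinetic fluorescence was read for 3 min.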

[13] = molecular target: 5-hydroxytryptamine receptor 2A (Homo sapiens) (UniProt P28223); assay: 5-hydroxytryptamine receptor 2A (HTR2A) small molecule agonists, cell-based qHTS assay (AID 1963587); further: nearly all actives have a fitted effect of over 30% in size
How it was run: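 Kinetic calcium-flux fluorescence (2 min, 1 sec intervals) after compound addition in agonist mode. HTR2A-CHO cells were cultured 18 h, then dye-loaded 1 h at 37 C.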

[14] = molecular target: Muscarinic acetylcholine receptor M1 (Homo sapiens) (UniProt P11229); assay: Cholinergic receptor muscarinic 1 (CHRM1) small molecule agonists, cell-based qHTS assay (AID 1963589); further: nearly all actives have a fitted effect of over 35% in size
How it was run: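 Agonist-mode calcium-flux screen: compounds at 15 concentrations, three independent runs, were pin-transferred onto dye-loaded human CHRM1-CHO cells. Fluorescence was then recorded kinetically every second over minutes.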

[15] = cAMP Responsive Elements (CRE) small molecule agonists, cell-based qHTS assay (AID 1963590)
How it was run: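 Agonist mode: compound added to CRE-bla HEK 293T cells (2,000/well, 18 h after plating) for 3 h at 37 C/5% CO2. Reporter activity detected via FRET beta-lactamase substrate, 2 h room-temperature loading.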

[16] = cAMP Responsive Elements (CRE) small molecule antagonists, cell-based qHTS assay (AID 1963591; active means well fitted inhibition curve with a large enough effect in the signal ratio in the repeat runs, not every such curve was filed as active; the % refers to the signal ratio)
How it was run: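 Antagonist mode: compounds are added alongside the adenylyl cyclase activator NKH477 (0.25 uM final) to CRE-bla HEK293T cells for 3 h. LiveBLAzer FRET substrate, 2 h at room temperature, reports bla expression.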

[17] = molecular target: Beta-2 adrenergic receptor (Homo sapiens) (UniProt P07550); assay: Adrenergic beta2 receptor (ADRB2) small molecule antagonists, cell-based qHTS assay (AID 1963592); further: series mostly up to about 92 µM; nearly all actives have a fitted effect of over 50% in size
How it was run: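 Assay format: CHO-ADRB2 cells, 18-20hr seeding at 37C/5% CO2, then compound plus 1nM isoproterenol agonist mix for 0.5hr RT. Homogeneous time-resolved fluorescence cAMP detection after 1hr, expressed as 665/615 nm ratio.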

[18] = molecular target: D(2) dopamine receptor (Homo sapiens) (UniProt P14416); assay: Dopamine D2 receptor (DRD2) small molecule agonists, cell-based qHTS assay (AID 1963594); further: nearly all actives have a fitted effect of over 35% in size
How it was run: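 cAMP accumulation in DRD2-HEK293 cells measured by HTRF after 1 h detection; compounds added 10 min before NKH477 (200nM […]) forskolin-analogue stimulation, 30 min at room temperature, with Ro20-1724 present at 0.1 mM final.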

[19] = molecular target: D(2) dopamine receptor (Homo sapiens) (UniProt P14416); assay: Dopamine D2 receptor (DRD2) small molecule antagonists, cell-based qHTS assay (AID 1963595; active means well fitted inhibition curve with a large enough effect in the signal ratio in the repeat runs, with a control signal flat; the % refers to the signal ratio)
How it was run: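 Cells were plated and grown for 24 h at 37 °C. Ro20-1724 (0.1 mM final) went in first, then compound for 10 min. NKH477 (200 nM) with quinpirole (12 nM) followed for 30 min at RT, then HTRF detection reagents for 1 h.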

[20] = molecular target: Muscarinic acetylcholine receptor M1 (Homo sapiens) (UniProt P11229); assay: Cholinergic receptor muscarinic 1 (CHRM1) small molecule antagonists, cell-based qHTS assay (AID 1963588); further: nearly all actives have a fitted effect of over 40% in size
How it was run: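 Compounds were tested at 15 concentrations in three independent runs. Dye-loaded CHRM1-CHO cells were exposed 5 min at room temperature before stimulation by acetylcholine added at 50nM. Intracellular calcium was read kinetically on FDSS for 3 min.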
On the % scale 0 is the no-effect control and ±100 the full control effect.

Sequence of Beta-2 adrenergic receptor (Homo sapiens) (P07550 whole entry, looked up): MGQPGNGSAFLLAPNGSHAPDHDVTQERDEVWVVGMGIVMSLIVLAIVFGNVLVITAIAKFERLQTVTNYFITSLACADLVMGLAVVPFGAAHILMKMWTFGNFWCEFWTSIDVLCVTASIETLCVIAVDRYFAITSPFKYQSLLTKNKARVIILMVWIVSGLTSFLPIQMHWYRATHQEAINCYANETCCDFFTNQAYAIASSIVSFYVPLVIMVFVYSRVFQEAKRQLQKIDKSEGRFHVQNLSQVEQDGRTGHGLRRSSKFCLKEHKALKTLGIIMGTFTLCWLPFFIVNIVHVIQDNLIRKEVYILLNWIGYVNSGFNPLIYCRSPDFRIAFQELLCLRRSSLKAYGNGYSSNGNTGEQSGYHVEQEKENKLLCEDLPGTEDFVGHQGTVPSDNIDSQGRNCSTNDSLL
Sequence of 5-hydroxytryptamine receptor 2A (Homo sapiens) (P28223 whole entry, looked up): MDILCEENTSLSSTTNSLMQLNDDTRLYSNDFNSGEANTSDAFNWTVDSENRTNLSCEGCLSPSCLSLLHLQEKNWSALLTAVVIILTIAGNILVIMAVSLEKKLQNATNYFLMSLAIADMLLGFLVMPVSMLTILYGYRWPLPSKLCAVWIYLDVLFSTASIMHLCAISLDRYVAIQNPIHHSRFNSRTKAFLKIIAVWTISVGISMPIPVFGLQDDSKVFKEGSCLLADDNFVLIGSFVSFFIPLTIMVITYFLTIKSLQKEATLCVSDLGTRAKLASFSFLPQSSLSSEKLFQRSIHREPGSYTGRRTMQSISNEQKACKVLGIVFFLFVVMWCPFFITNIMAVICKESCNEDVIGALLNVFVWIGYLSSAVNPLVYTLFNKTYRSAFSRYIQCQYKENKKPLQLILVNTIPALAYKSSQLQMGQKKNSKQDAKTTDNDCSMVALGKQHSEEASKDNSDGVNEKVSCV
Sequence of Gonadotropin-releasing hormone receptor (Homo sapiens) (P30968 whole entry, looked up): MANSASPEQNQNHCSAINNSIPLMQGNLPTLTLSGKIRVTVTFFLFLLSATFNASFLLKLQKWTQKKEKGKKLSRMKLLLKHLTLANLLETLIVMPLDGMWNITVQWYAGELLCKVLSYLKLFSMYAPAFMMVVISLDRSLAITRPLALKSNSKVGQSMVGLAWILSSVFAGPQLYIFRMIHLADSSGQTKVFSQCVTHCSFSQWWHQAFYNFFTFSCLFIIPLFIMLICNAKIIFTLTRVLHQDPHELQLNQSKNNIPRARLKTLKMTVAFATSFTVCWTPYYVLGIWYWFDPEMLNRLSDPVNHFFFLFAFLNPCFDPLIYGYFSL
Sequence of KiSS-1 receptor (Homo sapiens) (Q969F8 whole entry, looked up): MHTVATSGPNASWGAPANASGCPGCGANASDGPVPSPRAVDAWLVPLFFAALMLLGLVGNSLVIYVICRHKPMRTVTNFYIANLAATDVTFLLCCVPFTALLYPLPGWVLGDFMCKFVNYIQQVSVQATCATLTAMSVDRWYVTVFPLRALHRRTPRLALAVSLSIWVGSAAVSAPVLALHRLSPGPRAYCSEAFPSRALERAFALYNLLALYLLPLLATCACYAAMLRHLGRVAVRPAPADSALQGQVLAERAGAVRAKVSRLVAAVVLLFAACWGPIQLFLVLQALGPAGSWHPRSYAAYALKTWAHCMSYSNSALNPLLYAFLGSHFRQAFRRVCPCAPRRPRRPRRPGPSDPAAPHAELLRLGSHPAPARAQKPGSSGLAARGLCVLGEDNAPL
Sequence of Muscarinic acetylcholine receptor M1 (Homo sapiens) (P11229 whole entry, looked up): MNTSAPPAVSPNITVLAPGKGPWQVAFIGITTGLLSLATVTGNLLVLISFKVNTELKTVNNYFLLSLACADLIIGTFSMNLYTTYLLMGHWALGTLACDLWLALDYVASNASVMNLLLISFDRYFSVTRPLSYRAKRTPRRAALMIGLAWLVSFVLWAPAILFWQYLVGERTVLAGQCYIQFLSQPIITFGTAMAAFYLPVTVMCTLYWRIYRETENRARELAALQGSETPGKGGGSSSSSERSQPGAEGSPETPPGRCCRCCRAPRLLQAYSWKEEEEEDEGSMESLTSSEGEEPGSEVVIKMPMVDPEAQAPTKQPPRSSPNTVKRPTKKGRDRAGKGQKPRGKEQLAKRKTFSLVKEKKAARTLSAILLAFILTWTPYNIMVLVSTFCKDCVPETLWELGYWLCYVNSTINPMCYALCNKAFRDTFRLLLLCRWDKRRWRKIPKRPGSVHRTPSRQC
Sequence of D(2) dopamine receptor (Homo sapiens) (P14416 whole entry, looked up): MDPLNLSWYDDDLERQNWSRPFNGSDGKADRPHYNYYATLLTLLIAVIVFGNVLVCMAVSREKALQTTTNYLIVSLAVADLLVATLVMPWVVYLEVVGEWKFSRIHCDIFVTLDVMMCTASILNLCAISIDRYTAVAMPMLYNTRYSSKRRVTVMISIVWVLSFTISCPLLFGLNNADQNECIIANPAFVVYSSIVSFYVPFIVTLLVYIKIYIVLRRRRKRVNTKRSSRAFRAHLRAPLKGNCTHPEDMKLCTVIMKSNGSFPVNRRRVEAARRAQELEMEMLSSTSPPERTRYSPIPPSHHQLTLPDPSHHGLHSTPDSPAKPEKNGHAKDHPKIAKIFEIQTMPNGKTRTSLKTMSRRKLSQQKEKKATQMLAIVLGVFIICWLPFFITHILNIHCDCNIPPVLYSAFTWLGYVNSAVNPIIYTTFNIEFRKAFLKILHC

ClCCl
inactive: Potency [1] | Potency [2] | Potency [3] | outcome [4] | outcome [5] | Potency [6] | Potency [7] | Potency [8] | Potency [9] | Potency [10] | Potency [11] | Potency [12] | Potency [13] | Potency [14] | Potency [15] | Potency [16] | Potency [17] | Potency [18] | Potency [19]

COc1cc(C(C)C)ccc1C
inactive: activity change, negative = cytotoxicity [1] 2.71% [at 19 µM] | activity, positive = activation [2] 17.4% [at 19 µM] | activity change [3] 0.369% [at 11.8 µM, active compounds read high] | activation [4] 3.09% [at 15.8 µM] | activation [5] -0.338% [at 11.8 µM] | activation [6] -9.12% [at 13.5 µM] | activation [7] 0.156% [at 13.6 µM] | activity change, negative = cytotoxicity [8] -0.449% [at 13.5 µM] | activity change, negative = cytotoxicity [9] 0.485% [at 13.5 µM] | activity change, negative = cytotoxicity [10] -2.99% [at 13.5 µM] | activation [11] -3.2% [at 13.5 µM] | activity, negative = inhibition [12] -13.4% [at 12.7 µM] | activation [13] 0.168% [at 15.9 µM] | activation [14] -0.0401% [at 15.8 µM] | activation [15] -1.07% [at 19 µM] | activity change, negative = inhibition [16] -0.604% [at 18.9 µM] | activity change, negative = inhibition [17] -2.77% [at 19 µM] | activation [18] -1.89% [at 19 µM] | activity change, negative = inhibition [19] 15.4% [at 18.9 µM]

CC(=O)C=O
inactive: Potency [1] | Potency [2] | Potency [3] | outcome [4] | outcome [5] | Potency [6] | Potency [7] | Potency [8] | Potency [9] | Potency [10] | Potency [11] | Potency [12] | Potency [13] | Potency [14] | Potency [15] | Potency [16] | Potency [17] | Potency [18] | Potency [19]

CCCC(=O)O[C@]1(C(=O)CC)CC[C@H]2[C@@H]3CCC4=CC(=O)CC[C@]4(C)[C@H]3[C@@H](O)C[C@@]21C
inactive: Potency [1] | Potency [2] | Potency [3] | outcome [4] | outcome [5] | Potency [6] | Potency [7] | Potency [8] | Potency [9] | Potency [10] | Potency [11] | Potency [12] | Potency [13] | Potency [20] | Potency [17] | Potency [19]

CC1=CCC(=C(C)C)CC1
inactive: Potency [1] | Potency [2] | Potency [3] | outcome [4] | outcome [5] | Potency [6] | Potency [7] | Potency [8] | Potency [9] | Potency [10] | Potency [11] | Potency [12] | Potency [13] | Potency [14] | Potency [15] | Potency [16] | Potency [17] | Potency [18] | Potency [19]

CC(=O)Nc1ccc(N)cc1
inactive: Potency [1] | Potency [2] | Potency [3] | outcome [4] | outcome [5] | Potency [6] | Potency [7] | Potency [8] | Potency [9] | Potency [10] | Potency [11] | Potency [12] | Potency [13] | Potency [20] | Potency [16] | Potency [17] | Potency [18] | Potency [19]

C=COCCCCO
inactive: Potency [1] | Potency [2] | Potency [3] | outcome [4] | outcome [5] | Potency [6] | Potency [7] | Potency [8] | Potency [9] | Potency [10] | Potency [11] | Potency [12] | Potency [13] | Potency [14] | Potency [15] | Potency [16] | Potency [17] | Potency [18] | Potency [19]

CCOC(=O)Cc1cccc2ccccc12
inactive: Potency [1] | Potency [2] | Potency [3] | outcome [4] | outcome [5] | Potency [6] | Potency [7] | Potency [8] | Potency [9] | Potency [10] | Potency [11] | Potency [12] | Potency [13] | Potency [20] | Potency [15] | Potency [17] | Potency [19]

CCC(C(=O)OCCN(CC)CC)c1ccccc1 (stereo not given)
inactive: Potency [1] | Potency [2] | Potency [3] | outcome [4] | outcome [5] | Potency [6] | Potency [7] | Potency [8] | Potency [9] | Potency [10] | Potency [11] | Potency [12] | Potency [13] | Potency [14] | Potency [15] | Potency [16] | Potency [17] | Potency [18] | Potency [19]
